High-throughput results deposited in PubChem BioAssay by several laboratories.
Mcl-1 Bim block – inhibitors of Bim peptide binding to Mcl-1, primary screen, biochemical, bead-based flow cytometry, multiplex; Bim peptide-Mcl-1 binding; inhibition, % at 10 µM; hit rate 0.1% among 190,000; in the data active = inhibition above about 40%;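 also: 0% = no compound tracer wells and 100% = peptide blocker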
Mcl1-Noxa inh – Mcl-1/Noxa binding inhibitors, primary screen, biochemical, TR-FRET, 1536-well; inhibition, % at 21.7 µM; AID 1022, 2008; TR-FRET Mcl-1/Noxa peptide binding, 2 h; hit rate 1.5% among 220,000;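 active = compounds that cut the protein-peptide binding signal by more than 50% relative to plate controls in a single-dose test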;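 also: His-tagged Mcl-1 with rhodamine Noxa BH3 peptide and terbium anti-His antibody; 0% = Mcl-1 plus Noxa peptide wells and 100% = peptide-only wells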
GLD-1 TGE inh – GLD-1/TGE RNA complex disruptors, primary screen, biochemical, fluorescence polarization. Female germline-specific tumor suppressor gld-1 (Caenorhabditis elegans), Q17339. purified GLD-1 + fluorescein TGE RNA. inhibition, % at 5.96 µM. hit rate 0.44% among 320,000;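 active = percent inhibition above a per-plate cutoff, the plate mean of test compounds plus 3 SD, cut at about 30% in these data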;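 also: 0% = DMSO wells with GLD-1 and probe and 100% = wells lacking GLD-1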
Target sequence (Q17339 whole entry, looked up): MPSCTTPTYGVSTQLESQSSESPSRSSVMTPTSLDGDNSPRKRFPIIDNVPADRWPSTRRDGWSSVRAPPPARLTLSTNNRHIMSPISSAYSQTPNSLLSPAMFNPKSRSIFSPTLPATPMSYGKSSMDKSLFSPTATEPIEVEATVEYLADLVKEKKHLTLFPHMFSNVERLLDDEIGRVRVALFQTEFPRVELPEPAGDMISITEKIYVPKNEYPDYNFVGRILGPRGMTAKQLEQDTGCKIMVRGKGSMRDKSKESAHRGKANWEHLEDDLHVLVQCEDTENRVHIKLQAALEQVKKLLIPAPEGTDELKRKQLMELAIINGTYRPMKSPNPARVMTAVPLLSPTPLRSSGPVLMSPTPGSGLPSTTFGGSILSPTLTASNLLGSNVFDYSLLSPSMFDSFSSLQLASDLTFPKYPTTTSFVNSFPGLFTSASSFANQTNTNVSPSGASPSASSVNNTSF
BCLXL inh – inhibitors of human Bcl-xL, primary screen, biochemical, fluorescence polarization, HTS; inhibition, % at 10.9 µM; GST-Bcl-xL / FITC-Bim BH3 peptide fluorescence polarization; hit rate 0.7% among 320,000; Bcl-2-like protein 1 (Homo sapiens), Q07817; AID 2129, 2009;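 active = inhibition above the mean of all tested compounds plus 3 SD, cutoff set per campaign, cut at about 30% in these data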;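 also: 0% = DMSO wells and 100% = unlabeled Bim-BH3 peptide competitor; inhibitors lower millipolarization by displacing the labeled peptide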
MCL1 BIM primary – inhibitors of MCL1 binding to BIM-BH3, primary screen, biochemical, fluorescence polarization; Induced myeloid leukemia cell differentiation protein Mcl-1 (Homo sapiens), Q07820; GST-MCL1 / FITC-Bim-BH3 fluorescence polarization; inhibition, % at 10.9 µM; hit rate 0.68% among 320,000;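 active = inhibition above the mean inhibition of all tested compounds plus 3 SD, set per campaign, cut at about 40% in these data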;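 also: 0% = DMSO wells and 100% = unlabeled Bim-BH3 peptide control; higher means more loss of mP so more displacement of Bim peptide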
Mcl1-Bid inh – Mcl-1/Bid binding inhibitors, primary screen, biochemical, TR-FRET, 1536-well; TR-FRET Mcl-1/Bid-Dy647 peptide binding; inhibition, % at 21.7 µM; hit rate 0.97% among 220,000;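 active = compounds that cut the binding signal by more than half at the single screening dose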;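 also: His-tagged Mcl-1 with europium anti-His antibody binding Bid BH3 peptide; 0% = Mcl-1 plus peptide wells and 100% = peptide-only wells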
The depositor's hits bear a star; x = not tested or not shown. Rows were chosen to be rich in hits. Some 2.3% of all compounds tested hit in one or more screens of this group.

SMILES	Mcl-1 Bim block	Mcl1-Noxa inh	GLD-1 TGE inh	BCLXL inh	MCL1 BIM primary	Mcl1-Bid inh
Oc1cccc(Nc2nc(O)c(/C=C3\C=Nc4ccccc43)s2)c1	x	62.3*	-112.5	-61.5	-106.6	-55.1
COc1cc(NS(=O)(=O)c2ccc(NC(=S)NC(=O)c3sc4ccccc4c3Cl)cc2)nc(OC)n1	-4.0	68.9*	1.8	15.3	7.8	66.1*
O=C(NCC1CCCO1)c1cccc(NS(=O)(=O)c2ccccc2)c1 (centres undefined)	x	x	2.3	5.6	-7.8	x
Cc1cnc(C(=O)Nc2cccc3ncccc23)cn1	x	x	3.7	0.4	4.3	x
CN1c2ccccc2Oc2nnc(Cl)cc21	0.0	8.7	0.4	-3.9	-10.9	-19.1
CC1SC(c2ccc(F)cc2)N(CCc2ccccc2)C1=O (centres undefined)	x	x	-9.5	0.6	-6.9	x
Cn1cc(Br)c(NC(=O)/C=C/C(=O)O)n1	x	66.7*	1.5	2.2	-1.2	17.6
Cc1ccc(S(=O)(=O)N2CCN(C(=O)C3CSC4(C)CCC(=O)N34)CC2)cc1C (centres undefined)	x	x	-0.1	2.9	6.6	x
CC(NC(=O)c1ccccc1)C(=O)OCC(=O)c1ccc(Br)cc1 (centres undefined)	x	x	-1.0	169.1*	9.8	x
COc1cc(C(=O)NCc2ccc(C(=O)NCC(OC)OC)cc2)cc(OC)c1OC	0.0	2.0	6.9	-1.6	-6.2	64.0*
CC(C)CCNC(=O)c1csc2c1CCCCC2	-1.0	16.8	-0.7	4.2	3.9	64.1*
Nc1cc(C(=O)OCC(=O)NCCCc2ccccc2)ccc1Cl	x	x	-4.4	2.7	6.5	x
COc1ccc(OCCC(=O)OCC(=O)NCc2ccco2)cc1	-1.0	46.1	8.4	9.0	17.3	-73.9
COC(=O)c1ccc2c(c1O)C(=O)c1ccccc1C2=O	3.0	57.6*	1.8	15.2	17.5	48.3
CCCC(=O)OCCNc1cc(Sc2nccn2C)c2nonc2c1[N+](=O)[O-]	-5.0	21.4	4.0	3.6	9.0	-55.6
O=C(CCc1ccccc1)Nc1ccc(N2CCOCC2)cc1	-4.0	52.6*	-0.8	7.6	5.5	-13.3
Cc1ccc(NC2=C(Cl)C(=O)c3ccccc3C2=O)cc1	23.0	19.8	5.5	4.7	0.6	-2.7
O=C1/C(=C/c2ccc(O)c(O)c2)Oc2cc(O)ccc21	x	74.5*	-30.7	-13.4	0.3	-82.7
CC(C)(C)NC(=O)c1ccc2c(c1)N(CC(=O)N1CCCCC1)C(=O)C(C)(C)O2	x	x	-6.7	3.4	9.4	x
O=C(Nc1ccc(N2CCOCC2)cc1)c1cc2ccccc2o1	1.0	26.1	-1.0	3.1	-0.4	-49.0
O=C(O)c1cccc(N2C(=O)/C(=C/c3ccc([N+](=O)[O-])cc3)C=C2c2ccccc2)c1	-5.0	52.9*	2.0	2.9	-22.3	-2.9
O=C1c2ccccc2S(=O)(=O)c2cc(N3CCc4ccccc4C3)ccc21	x	x	20.4	38.9*	27.5	x
O=C(COc1cccc(F)c1)Nc1nc(-c2ccncc2)cs1	x	x	-0.4	3.3	9.7	x
CC(C)(C)NC(=O)CN(Cc1ccccc1)S(=O)(=O)c1ccccc1	x	x	-4.5	2.9	3.0	x
Cc1csc(NC(=O)c2ccncc2)n1	x	64.1*	-2.7	3.1	12.7	7.5
SMILES	Mcl-1 Bim block	Mcl1-Noxa inh	GLD-1 TGE inh	BCLXL inh	MCL1 BIM primary	Mcl1-Bid inh
O=C1NC(c2ccccc2Cl)=N/C1=C/c1ccco1	x	60.8*	14.3	11.6	8.9	-47.0
CCOc1cnn(Cc2ccccc2)c(=O)c1SCc1ccccc1	-3.0	70.2*	3.4	5.8	0.3	-25.1
CC1CCN(Cc2c(C(=O)N3CCc4ccccc4C3)nc3ccc(Cl)cn23)CC1	x	x	16.6	13.0	12.8	x
Cc1nc(OCc2c(C)noc2C)c2ccccc2n1	-1.0	22.8	0.5	1.3	-1.5	-17.4
N#CC1=C(N)C(C#N)(C#N)C(c2cccnc2)C2CN(C(=O)OCc3ccccc3)CC=C12 (centres undefined)	-1.0	-2.1	10.4	16.3	18.3	-21.4
N#Cc1sc(NCc2ccccn2)nc1Cl	x	x	1.6	2.9	7.8	x
COc1ccc(C(=O)c2sc(Nc3ccccc3)c(C(=O)Nc3ccc(OC)c(OC)c3)c2N)cc1	-7.0	-1.3	3.4	62.7*	4.7	-23.4
CCOC(=O)C(C(C)=O)c1c(Br)c(O)c(O)c2c(C(=O)c3ccc(C)cc3)coc12 (centres undefined)	4.0	67.5*	2.6	15.6	25.9	19.7
COc1ccc(S(=O)(=O)Nc2ccc(C)cn2)cc1	x	x	-0.8	1.7	0.5	x
Cc1ccc(Oc2ncccc2C(=O)NC2CCSC2=O)cc1 (centres undefined)	1.0	-3.2	1.4	-0.2	-2.0	-10.8
N=c1c(C(=O)NCc2ccc3c(c2)OCO3)cc2c(=O)n3ccccc3nc2n1Cc1cccnc1	-4.0	74.1*	-11.8	14.9	3.8	49.9
C[C@@H]1CN([C@@H](C)CO)C(=O)c2cc(NS(=O)(=O)c3cccs3)ccc2O[C@H]1CN(C)Cc1ccc(C(F)(F)F)cc1	x	x	7.5	x	x	x
Cc1ccc(C)c(N(C(=O)c2snc(C(N)=O)c2N)C(C(=O)NCC2CCCO2)c2ccc(C)o2)c1 (centres undefined)	x	x	-2.9	6.1	-0.4	x
COc1ccc(C2(C)NC(=O)N(CC(=O)NCCC3=CCCCC3)C2=O)cc1OC (centres undefined)	-1.0	6.0	1.4	-6.0	-21.2	84.3*
FC(F)(F)c1cccc(N2CCN(Cc3ccoc3)CC2)c1	-1.0	11.9	5.7	3.1	6.9	53.5*
COc1cc(/C=C(/C#N)c2nc3ccccc3[nH]2)ccc1OCC(=O)Nc1ccccc1C(C)C	16.0	33.8	-2.9	-4.6	-1.1	59.4*
CCCCN(Cc1cc2cc(OC)ccc2[nH]c1=O)C(=O)c1ccccn1	-3.0	4.8	2.1	6.0	6.7	65.3*
